# Laboratory results as given in PubChem BioAssay (NCATS).
# Results filed as inconclusive are left out. Entries that show only a call come without a potency. Some structures have more than one record in an assay (separate samples or runs), and their calls can disagree. Activity calls are given as the source filed them. The call rests on the fitted dose curve; in most records, active means well fitted curve in the direction sought with a large enough effect; inconclusive means small, poorly fitted or top-dose-only effect, or another doubt; inactive means no such curve, though single readings can be large; an effect the other way counts as inactive or inconclusive.
# Columns and labels:
# Tov-21-G = experiment: Primary qHTS to identify gynecologic anti-cancer compounds using libraries of approved drugs and bioactive compounds (AID 1345084); details: Gynecologic cancer cell panel viability, ATPlite luminescence, 48 h; series mostly up to 57.5 µM; further: nearly all actives have a fitted effect of over 55% in size
# How it was run: (§1)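 In this quantitative HTS, cell killing is estimated from loss of ATP-dependent luciferase light. Cells see five compound concentrations over a 48 h exposure.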
# Tov112D = experiment: as above; details: Gynecologic cancer cell panel viability, ATPlite luminescence, 48 h; series mostly up to 57.5 µM
# How it was run: as §1
# [1] = Drug repurposing screens with cells derived from glioblastoma tumor samples (AID 1345199); details: GBM patient neurospheres viability, ATP luminescence, 48 h; further: nearly all actives have a fitted effect of over 40% in size
# How it was run: (§2)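 Four patient lines of CD133+ GBM neurospheres were screened at several concentrations; hits were retested in those lines plus three slower-growing GBM lines, using 48-hour treatment and ATP-based viability.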
# astro = experiment: as above; details: viability, ATP luminescence, 48 h; series mostly up to 45.9 µM
# How it was run: as §2
# [2] = at 45.9 µM (top of the series), tumour line B
# [3] = at 45.9 µM (top of the series), tumour line D
# [4] = at 46.1 µM (top of the series), tumour line C
# Potency means the concentration at half of the fitted maximal effect.
smiles,measurement,setting,value
CC(C)N(CCC(=O)c1ccc2ccccc2c1)Cc1ccccc1,Potency,Tov-21-G,inactive
same,Potency,Tov112D,inactive
C=C(C)C(=O)OCC(O)CO (configuration not stated),Potency,Tov-21-G,inactive
same,Potency,Tov112D,inactive
O=C1CC(c2ccc(Cl)cc2)CC(=O)N1,Potency,Tov-21-G,inactive
same,Potency,Tov112D,inactive
C#CC(C)(CC)OC(=O)c1ccccc1C(=O)O (configuration not stated),Potency,Tov-21-G,inactive
same,Potency,Tov112D,inactive
CC(C)CCCC(C)NCCC(C)C (configuration not stated),Potency,Tov-21-G,inactive
same,Potency,Tov112D,inactive
Cc1nc(N)nc(N)c1-c1ccc(Cl)c(Cl)c1,Potency,Tov-21-G,794 nM (active)
same,Potency,Tov112D,3.55 µM (active)
CCOC(=O)Oc1ccc(CCNC(=O)[C@H](CCSC)NC(C)=O)cc1OC(=O)OCC,Potency,Tov-21-G,inactive
same,Potency,Tov112D,inactive
COc1ccc(OC(=O)N(CC(=O)O)Cc2ccc(OCCc3nc(-c4ccccc4)oc3C)cc2)cc1,Potency,Tov-21-G,inactive
same,Potency,Tov112D,inactive
CCc1cc2cc(OC)c(OC)cc2c(Cc2ccccc2)n1,Potency,Tov-21-G,inactive
same,Potency,Tov112D,inactive
CCC(C(=O)OCCN1CCOC(c2ccccc2)C1C)c1ccccc1 (configuration not stated),Potency,Tov-21-G,inactive
same,Potency,Tov112D,inactive
CC(=O)N1CCN(c2ccc(O)cc2)CC1,Potency,Tov-21-G,inactive
same,Potency,Tov112D,inactive
CN(C)CCOC1=Cc2ccccc2Sc2ccc(Cl)cc21,Potency,Tov-21-G,inactive
same,Potency,Tov112D,inactive
CCOC(=O)C(O)c1ccccc1 (configuration not stated),Potency,Tov-21-G,inactive
same,Potency,Tov112D,inactive
Nc1nc2ccccc2n1Cc1ccc(F)cc1,Potency,Tov-21-G,inactive
same,Potency,Tov112D,inactive
Cc1nc(C2CCCCC2)c(-c2ccc(S(N)(=O)=O)c(F)c2)o1,Potency,Tov-21-G,inactive
same,Potency,Tov112D,inactive
CCN1CCCC1CN (configuration not stated),Potency,Tov-21-G,inactive
same,Potency,Tov112D,inactive
COC(=O)/C=C\C(=O)OC,Potency,Tov-21-G,inactive
same,Potency,Tov112D,inactive
CCOC(=O)C(=O)CCc1ccccc1,Potency,Tov-21-G,inactive
same,Potency,Tov112D,inactive
CC(Oc1c(Cl)cccc1Cl)C1=NCCN1 (configuration not stated),Potency,Tov-21-G,inactive
same,Potency,Tov112D,inactive
Cc1onc(-c2c(Cl)cccc2Cl)c1C(=O)Cl,Potency,Tov-21-G,inactive
same,Potency,Tov112D,inactive
COc1ccccc1N1CCN(CC(O)COc2cc(OC)c(OC)c(OC)c2)CC1 (configuration not stated),Potency,Tov-21-G,inactive
same,Potency,Tov112D,inactive
Cc1c(F)cc2c(=O)c(C(=O)O)cn3c2c1CCC3C (configuration not stated),Potency,Tov-21-G,inactive
same,Potency,Tov112D,inactive
CC(C)(C)NCC(O)COc1ccccc1OCC1CCCO1 (configuration not stated),Potency,Tov-21-G,inactive
same,Potency,Tov112D,inactive
CC(C)(C)C1CCC(CC2=C(O)c3ccccc3C(=O)C2=O)CC1 (configuration not stated),Potency,Tov-21-G,inactive
same,Potency,Tov112D,inactive
CC(C)C(=O)Nc1cccc(C(F)(F)F)c1,Potency,Tov-21-G,inactive
same,Potency,Tov112D,inactive
Cc1cnc(NS(=O)(=O)c2ccc(N)cc2)nc1,Potency,Tov-21-G,inactive
same,Potency,Tov112D,inactive
Cc1cc(CCCOc2c(C)cc(-c3noc(C(F)(F)F)n3)cc2C)on1,Potency,Tov-21-G,inactive
same,Potency,Tov112D,inactive
OC1(c2ccc(Cl)c(C(F)(F)F)c2)CCN(CCCC(c2ccc(F)cc2)c2ccc(F)cc2)CC1,Potency,Tov-21-G,inactive
same,Potency,Tov112D,31.6 µM (active) and inactive
Oc1ccccc1-c1nnco1,Potency,Tov-21-G,inactive
same,Potency,Tov112D,inactive
CN1CCN(N)CC1,Potency,Tov-21-G,inactive
same,Potency,Tov112D,inactive
CC(CC(C#N)(c1ccccc1)C(C)C)N(C)C (configuration not stated),Potency,Tov-21-G,inactive
same,Potency,Tov112D,inactive
CN1CCCN(C(c2ccccc2)c2ccc(Cl)cc2)CC1 (configuration not stated),Potency,[1]; tumour line B,35.5 µM (active)
O=C(Nc1ccc(S(=O)(=O)N2CCOCC2)cc1)c1cc(Cl)ccc1NS(=O)(=O)c1ccc(Cl)s1,Potency,[1]; tumour line C,25.9 µM (active)
O=C(O)[C@H](O)[C@@H](O)[C@H](O[C@@H]1O[C@H](CO)[C@H](O)[C@H](O)[C@H]1O)[C@H](O)CO,"activity, negative = cell killing","[1]; at 20 µM (top of the series), tumour line C",-12.3% (inactive)
same,"activity, negative = cell killing","[1]; at 21.2 µM (top of the series), tumour line B",-2.57% (inactive)
same,"activity, negative = cell killing","[1]; at 21.2 µM (top of the series), tumour line D",-4.25% (inactive)
same,"activity, negative = cell killing","[1]; at 21.3 µM (top of the series), tumour line A",-22.9% (inactive)
CCOC(=O)[C@H](CCc1ccccc1)N[C@@H](C)C(=O)N(CC(=O)O)C1Cc2ccccc2C1,Potency,Tov-21-G,inactive
same,Potency,Tov112D,inactive
same,"activity, negative = cell killing",[1]; [2],-1.19% (inactive)
same,"activity, negative = cell killing",[1]; [3],-9.08% (inactive)
same,"activity, negative = cell killing",[1]; [4],19.3% (inactive)
same,Potency,astro,inactive
CC(=O)N(CC(O)CO)c1c(I)c(C(=O)NCCO)c(I)c(C(=O)NCC(O)CO)c1I (configuration not stated),Potency,Tov-21-G,inactive
same,Potency,Tov112D,inactive
same,"activity, negative = cell killing",[1]; [2],-10.8% (inactive)
same,"activity, negative = cell killing",[1]; [3],12.9% (inactive)
same,"activity, negative = cell killing",[1]; [4],-5.5% (inactive)
same,Potency,astro,inactive
O=C(COCCOCCOCC(=O)Nc1c(I)cc(I)c(C(=O)O)c1I)Nc1c(I)cc(I)c(C(=O)O)c1I,Potency,Tov-21-G,inactive
same,Potency,Tov112D,inactive
same,"activity, negative = cell killing",[1]; [2],-4.03% (inactive)
same,"activity, negative = cell killing",[1]; [3],-4.14% (inactive)
same,"activity, negative = cell killing",[1]; [4],15.8% (inactive)
same,Potency,astro,inactive
COc1cc(C(=O)NC2CCCNC2)cc(OC)c1OC (configuration not stated),Potency,Tov-21-G,inactive
same,Potency,Tov112D,inactive
same,"activity, negative = cell killing",[1]; [2],-2.35% (inactive)
same,"activity, negative = cell killing",[1]; [3],-10.6% (inactive)
same,"activity, negative = cell killing",[1]; [4],15.7% (inactive)
same,Potency,astro,inactive
